LmPK inh: LmPK (Leishmania mexicana) enzyme inhibition. Q27686. AID 1721. Potency, µM (doses to about 57.5 µM), actives largely listed as inhibitors. hit rate 0.37% among 290,000. purified LmPK, Kinase-Glo ATP luminescence, 1 h
Target sequence (Q27686 whole entry, looked up): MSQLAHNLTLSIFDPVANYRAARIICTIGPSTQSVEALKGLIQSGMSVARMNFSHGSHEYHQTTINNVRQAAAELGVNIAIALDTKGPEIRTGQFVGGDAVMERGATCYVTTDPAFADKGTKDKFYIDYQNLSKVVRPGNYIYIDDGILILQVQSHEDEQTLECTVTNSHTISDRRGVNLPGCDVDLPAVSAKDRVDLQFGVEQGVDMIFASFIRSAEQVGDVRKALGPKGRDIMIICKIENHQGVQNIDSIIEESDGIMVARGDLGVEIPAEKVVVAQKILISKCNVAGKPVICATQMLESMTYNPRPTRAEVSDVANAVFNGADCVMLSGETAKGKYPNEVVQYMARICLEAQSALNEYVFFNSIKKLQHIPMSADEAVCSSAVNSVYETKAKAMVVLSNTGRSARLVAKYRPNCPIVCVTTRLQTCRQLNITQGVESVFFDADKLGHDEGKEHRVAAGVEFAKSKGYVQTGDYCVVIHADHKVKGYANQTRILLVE
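Pyruvate kinase activity monitored as ATP production (luciferase luminescence). Conditions: 0.1 nM enzyme, 0.5 mM PEP, 0.1 mM ADP, 1 h, RT; normalized against uninhibited and no-enzyme wells.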
Shiga inhibitor: inhibitors of Shiga toxin in Vero cells. Vero cells, Shiga toxin protein synthesis inhibition reporter. inhibition, % at 38.7 µM. hit rate 9.2% among 290,000. AID 2315; in the data active = inhibition mostly above about 28%, no sharp cut-off; inactive = mostly below about 43%
Cycloheximide cs: affects cycloheximide protein synthesis inhibition readout, counter-screen. cell reporter, cycloheximide protein synthesis inhibition counterscreen. max response, %. AID 2314. hit rate 12% among 300,000; in the data active = max response mostly above about 13%, no sharp cut-off; inactive = mostly below about 14%; note: read at 38.3 µM for the half of the compounds with a filed dose
Pf growth 96h: P. falciparum growth inhibition at 96 hour, primary screen for plastid delayed-death inhibitors; P. falciparum luciferase reporter growth, 96 h; Potency, µM (series often up to 28.7 µM), most hits filed as inhibitors; hit rate 6.9% among 320,000; AID 504834
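Cell-based qHTS: luciferase-tagged P. falciparum in erythrocytes (2% hematocrit, 0.05% parasitemia final) incubated with compounds for 96 hours, 37 C, 5% CO2; luciferase detection reagent then added and luminescence measured.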
Pf growth 48h: inhibits P. falciparum growth in the first generation, 48 h; Potency, µM (highest dose often 28.7 µM), hits mostly inhibitors; P. falciparum luciferase growth in erythrocytes, 48 h; AID 504832; hit rate 5.9% among 310,000
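Parasite viability was followed by luminescence of a genomically integrated firefly luciferase. Cultures held 0.1% parasitemia at 2% hematocrit (final), incubated under 5% CO2 at 37 C.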
Of the large screens only hits and unclear results are named; the others gave an inactive call. Shown are actives, neighbours in structure and some others; about 22% of the full set was active somewhere. Unless noted, calls come from the whole dose curve; as a rule, active = well fitted inhibition curve with a large enough effect; inconclusive = small, poorly fitted or top-dose-only effect, or another doubt; inactive = no such curve, though single readings can be large or run the other way.

CCc1ccc(C(=O)NNc2ccc(C)c(Cl)c2)cc1	Cycloheximide cs 9.9, Pf growth 48h inconclusive
O=C(CSC1=NCCS1)Nc1nc2ccccc2s1	Shiga inhibitor 81, Cycloheximide cs 28
CCOC(=O)c1sc(N/N=C/c2cc(Br)c(O)c(OC)c2)nc1C	Pf growth 48h 13.1µM
O=C(N/N=C/c1ccc([N+](=O)[O-])s1)c1ccccc1	Cycloheximide cs 20.1, Pf growth 48h inconclusive
COc1ccc(C2CC(=O)N(CC(=O)NCC3CCCO3)c3ccccc3S2)cc1OC (configuration not stated)	Cycloheximide cs 24.6, Pf growth 96h inconclusive, Pf growth 48h inconclusive
Cc1ccc(-c2csc3ncn(-n4c(C)ccc4C)c(=O)c23)o1	Pf growth 96h 0.74µM, Pf growth 48h 13µM
CC(=O)Nc1ccc(OCC=C(Cl)Cl)cc1	Shiga inhibitor 24.7, Cycloheximide cs 10.8
CCOCCCN(C(=O)c1snc(C(N)=O)c1N)C(C(=O)NC1CCCC1)c1ccc(OC)cc1 (configuration not stated)	Pf growth 48h 8.3µM
Cc1cccc2cc3c(nc12)SC(=NCC1CCCO1)N(Cc1ccco1)C3 (configuration not stated)	Cycloheximide cs 20, Pf growth 48h 4.1µM
CCn1c(C(=O)O)c(CC(=O)Nc2ccc(Br)cc2C)c2ccccc21	none
COc1ccc(-c2oc(=O)c3cc(OC)c(OC)cc3c2C(F)(F)F)cc1	Pf growth 96h inconclusive (no result: LmPK inh, Shiga inhibitor, Cycloheximide cs)
CN(CC(O)COc1ccc2ccccc2c1)C1CCCCC1 (configuration not stated)	Pf growth 48h inconclusive
CCCOc1cccc(C(=O)N/N=C/c2coc3ccccc3c2=O)c1	Pf growth 96h 13µM
CC(Oc1ccc(Br)cc1)C(=O)N1CCc2ccccc21 (configuration not stated)	Pf growth 48h 1.47µM
COc1c(C)cc(C(=O)C2CCCN(C(=O)c3cc4nc(C)cc(C)n4n3)C2)cc1C (configuration not stated)	Shiga inhibitor 25, Pf growth 96h inconclusive, Pf growth 48h inconclusive
Cc1cnc(C(=O)Nc2cc(F)ccc2C)cn1	none
CC(C)(C)C(=O)N(Cc1ccc(Cl)cc1)c1cnccn1	Pf growth 96h 5.2µM, Pf growth 48h 3.3µM
COc1ccccc1C(=O)NCCC(=O)N1CCCCCCC1	Pf growth 48h inconclusive (no result: LmPK inh, Shiga inhibitor, Cycloheximide cs)
COCc1c(C(=O)OCC(=O)N2c3ccccc3NC(=O)C2(C)C)oc2ccccc12	Pf growth 96h 12µM, Pf growth 48h inconclusive
CCOC(=S)SCC(=O)Nc1nc(C)c(C)s1	Shiga inhibitor 48.8, Cycloheximide cs 24.2
Cc1ccc(S(=O)(=O)Cc2nc(-c3ccc(C(=O)NCc4ccccc4F)cc3)oc2C)cc1	none (no result: LmPK inh, Pf growth 96h, Pf growth 48h)
O=C(Nc1ccc2c(c1)C(=O)N(C1CCCCC1)C2=O)C1CCCO1 (configuration not stated)	Cycloheximide cs 9.6
c1ccc(CNc2ccc(CNc3ncn[nH]3)cc2)cc1	Cycloheximide cs 18
O=C(Nc1cccc(Cl)c1)Nc1nccs1	Shiga inhibitor 98.4, Cycloheximide cs 69.0, Pf growth 96h inconclusive
Cc1c2cnn(CC(=O)N3CCOCC3)c(=O)c2c(C)n1Cc1ccccc1F	Pf growth 96h inconclusive
COc1cccc(-c2nc(NC3CCCC3)c3ccccc3n2)c1O	Pf growth 96h 9.3µM (no result: Pf growth 48h)
COc1cc(CNCCc2ccccc2F)ccc1OCc1ccc(Cl)nc1	Pf growth 96h inconclusive (no result: Pf growth 48h)
O=c1c(Cl)c(NCCO)cnn1-c1cccc(Cl)c1	Shiga inhibitor 50.7, Cycloheximide cs 22.7
Cc1ccc(-c2cc(C(=O)N3CCC(C)CC3)c3ccccc3n2)cc1	Cycloheximide cs 16.7, Pf growth 96h inconclusive
Cc1cc(/C=C2/NC(=O)NC2=O)c(C)n1-c1ccncc1	none
CC(C)C(=O)Nc1ccc(Nc2ccccc2)cc1	Cycloheximide cs 17.3
CCCCN=C1NN=C(c2ccc3c(c2)OCCO3)CS1	none
COc1cc(CC(=O)Nc2cccc(C(F)(F)F)c2)cc(OC)c1OC	Pf growth 48h inconclusive
Clc1ccc2nc(-c3ccc(Cl)nc3)[nH]c2c1	Shiga inhibitor 53, Cycloheximide cs 24, Pf growth 96h inconclusive, Pf growth 48h inconclusive
O=C(CC(c1ccccc1)c1ccccc1)Nc1ccc(Cl)cn1	none (no result: Pf growth 48h)
Fc1ccc(CSc2nnc(-c3ccccn3)o2)cc1	Shiga inhibitor 41.0, Cycloheximide cs 27.7
COc1ccc(CCNCC(O)COc2ccc(OC)cc2C(C)(C)C)cc1 (configuration not stated)	Pf growth 96h 2.3µM, Pf growth 48h 2.3µM
CC(=O)c1c(NC(=O)c2ccccc2)[nH]c(-c2ccccc2)nc1=S	Pf growth 48h inconclusive
Cc1cc(C)n(-c2cc(C(=O)O)cc(C(=O)O)c2)n1	Pf growth 96h inconclusive
CCOC(=O)c1c(C)[nH]c(C(=O)COC(=O)CSC)c1C	none (no result: Pf growth 48h)
CCCN1CCc2c(sc(NC(=O)c3ccc(S(=O)(=O)N(C)c4ccccc4)cc3)c2C(=O)NC)C1	Pf growth 96h 2.62µM, Pf growth 48h 3.29µM
O=C1NC(c2ccc(Cl)c([N+](=O)[O-])c2)Nc2ccccc21 (configuration not stated)	Pf growth 96h inconclusive, Pf growth 48h inconclusive
CCN(CC)C(=O)Cn1nc(-c2ccc(Cl)cc2)c2ccccc2c1=O	none
S=C(NCc1ccccc1)NCc1ccccc1	Pf growth 96h inconclusive (no result: Pf growth 48h)
COC(=O)c1ccc(Cn2cnc3c(sc4nc(N5CCOCC5)c5c(c43)CCCC5)c2=O)o1	Pf growth 48h 1.7µM
Cc1c(N/C(=N/S(=O)(=O)c2ccc(F)cc2)c2ccccc2)c(=O)n(-c2ccccc2)n1C	none
CCOC(=O)c1c(NC(=O)C(C)Sc2nnc(C)c(=O)[nH]2)sc2c1CCCC2 (configuration not stated)	none
Cc1ccc(C(=O)N2CCN(c3cc(=O)[nH]nc3-c3ccccc3)CC2)cc1	Pf growth 96h 12µM, Pf growth 48h inconclusive
CCCCN(C(=O)CN1CCOCC1)c1c(N)n(CC(C)C)c(=O)[nH]c1=O	none
Cc1ccccc1-c1nnc(CN2CCC(C)CC2)o1	Shiga inhibitor 70.5, Cycloheximide cs 27.2 (no result: Pf growth 48h)
Cc1ccnc(NS(=O)(=O)c2ccc(NC(=O)c3ccc(S(=O)(=O)N4CCCC4)cc3)cc2)n1	none
CCOC(=O)C1=C(C)n2c(s/c(=C/c3cccc([N+](=O)[O-])c3)c2=O)=NC1c1ccc(O)c(OC)c1 (configuration not stated)	Pf growth 48h 2.9µM (no result: Pf growth 96h)
CC(C)Cn1c(CN2CCN(C)C(CCO)C2)nc2ccccc21 (configuration not stated)	Pf growth 96h 9.28µM
CN(C)CCCN(C(=O)c1ccc(S(=O)(=O)N(C)C)cc1)c1nc2ccc(F)cc2s1	none
Cc1ccc(-c2nc3cccnc3s2)cc1NS(=O)(=O)c1ccc2c(c1)CCCC2	none
O=C(COc1ccccc1Cl)Nc1ccc(CN2CCOCC2)cc1	Cycloheximide cs 20.6
COc1ccccc1CCNC(=O)CSc1nc(=O)[nH]c2c1CCC2	Pf growth 48h inconclusive (no result: LmPK inh, Shiga inhibitor, Cycloheximide cs)
Cc1cccc(OCCSc2nc3ccccc3n2CCC(=O)O)c1	Pf growth 96h inconclusive

Screening results: PubChem BioAssay, National Center for Advancing Translational Sciences (NCATS)
